HT1080-NT tox – kills 2HG-producing HT-1080-NT fibrosarcoma cells. AID 686970. HT-1080-NT fibrosarcoma viability, CellTiter-Glo ATP luminescence, 48 h. 360,000 compounds, 1.6% hits. Potency, µM (highest dose often 46.1 µM), without a hit: at the highest dose activity, negative = less viability, most hits filed as cytotoxic;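 note: NT is the 2HG producing partner of a matched IDH1 knockdown line; 0% = DMSO-treated cells and -100% = media-only wells without cells; nearly all actives have a fitted effect of over 55% in size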
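Compounds were tested in concentration-response format on HT-1080-NT cells for 48 hours at 37 degrees C. Cell viability came from CellTiter-Glo luminescence; curves were classified by r2, response magnitude and activity.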
KB-V1 cytotox – kills drug-selected multidrug resistant KB-V1 cells; AID 1347076; KB-V1 MDR cells viability, CellTiter-Glo, 72 h; Potency, µM (highest dose often 46.1 µM), most hits filed as cytotoxic; 400,000 compounds, 3.4% hits; note: nearly all actives have a fitted effect of over 60% in size
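Drug-selected KB-V1 cells, grown in DMEM lacking phenol red with 10% FBS, receive compound titrations; after three days at 37 degrees C, surviving cell ATP is quantified by CellTiter-Glo luminescence and responses normalized and curve-fitted.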
HT1080 IDH1KD tx – kills HT-1080 cells with IDH1 knockdown. HT-1080 IDH1 knockdown viability, ATP luminescence, 48 h. Potency, µM (doses to about 46.1 µM), inactives show top-dose activity, negative = toxicity, most hits filed as cytotoxic. 360,000 compounds, 2% hits. AID 686971;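 note: 0% = DMSO wells and -100% = cell-free medium wells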
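Cytotoxicity counter-line: IDH1KD HT-1080, 48 h, CellTiter-Glo. Curves classed by r2, magnitude and activity.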
KB-3-1 cytotox – kills parental KB-3-1 adenocarcinoma cells. KB-3-1 viability, CellTiter-Glo ATP luminescence, 72 h. Potency, µM (series often up to 46.1 µM), most hits filed as cytotoxic. 400,000 compounds, 1.4% hits. AID 1347075; note: nearly all actives have a fitted effect of over 60% in size
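72 h, 37 °C compound treatment of KB-3-1 parental cells; CellTiter-Glo added, 10 min, luminescence read. Data corrected against DMSO-only plates and normalized before curve fitting.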
Numbers without * were called inactive; i = inactive; ? = inconclusive; / = no result given; [ ] = dose if it differs, or a comment. Only some compounds are listed: those with a hit (about 5.7% of all), similar ones and a draw of the others. Calls come from the whole dose curve; as a rule, active = well fitted curve in the direction sought with a large enough effect; inconclusive = small, poorly fitted or top-dose-only effect, or another doubt; inactive = no such curve, though single readings can be large; an effect the other way counts as inactive or inconclusive. Unless noted, % is set by controls: 0 for no effect and ±100 for the full control effect; potency is the fitted concentration of half-maximal effect.

SMILES | HT1080-NT tox | KB-V1 cytotox | HT1080 IDH1KD tx | KB-3-1 cytotox
CN(Cc1c(C(=O)N/N=C/c2ccccc2O)nnn1-c1nonc1N)C1CCCCC1 | 11.6µM* | ? | ? | 18.4µM*
O=C(C[n+]1csc2ccccc21)c1cccc([N+](=O)[O-])c1 | / | i | / | i
CCN(CC)C(=O)CSc1nc2ccccc2c(=O)n1OC(C)C | 1.8% | 2.59µM* | 9.7% | i
O=C(NNc1ccc(Cl)cc1)c1sccc1Cl | ? | i | 8.2µM* | i
Cc1cc(O)c(NC(=S)NC(=O)c2ccc(-c3ccc(Cl)cc3)o2)cc1C | ? | i | ? | i
Cc1ccc(OCc2nc(-c3ccc(C(=O)N4CCN(c5cc(Cl)ccc5C)CC4)cc3)oc2C)cc1 | / | i | / | i
COc1cc2c(cc1OC)C(c1cccs1)N(C(=O)c1ccncc1)CC2 (configuration not stated) | ? | ? | 13µM* | ?
Cc1cc(C)cc(NC(=O)c2ccc3oc(=O)c(S(=O)(=O)c4ccc(F)cc4)cc3c2)c1 | / | i | / | i
Cc1ccc2c(c1)N(CC(=O)N(Cc1ccc3c(c1)OCO3)CC1CCCO1)C(=O)C(C)O2 (configuration not stated) | -2.3% | 8.2µM* | -8.5% | i
COc1ccccc1N1CCN(C(=O)c2ccc3nc(-c4ccco4)c(-c4ccco4)nc3c2)CC1 | ? | 23.1µM* | ? | ?
Cc1c(C(=O)N2CCN(S(C)(=O)=O)CC2)oc2ccccc12 | 5.6% | i | 19.4% | i
CN(C)c1ccc(/C=C2\C(=O)/C(=C/c3ccc(N(C)C)cc3)c3ccccc32)cc1 | / | i | / | i
COc1ccc(C(CNc2nc(-c3cccnc3)nc3ccccc23)N(C)C)cc1 (configuration not stated) | 16.4µM* | i | 16.4µM* | i
CC(=O)c1cccc(N=c2scc(-c3ccc(S(=O)(=O)N4CCOCC4)cc3)n2CCO)c1 | -13.6% | 5.8µM* | -14.5% | i
COc1ccc(S(=O)(=O)N2CCCc3ccccc32)cc1[N+](=O)[O-] | 8.2µM* | ? | 8.2µM* | 4.11µM*
Cc1cc(=O)n(Cc2c(F)cccc2Cl)c2c1c(C)nn2-c1cccc(F)c1 | / | i | / | i
Cc1c(Cl)cccc1NC(=O)C(=O)NCC(c1cccnc1)N1CCN(c2ccccc2)CC1 (configuration not stated) | / | i | / | i
CCOc1ccc(C)cc1S(=O)(=O)n1cnc2ccccc21 | 9.2µM* | ? | 13µM* | 13µM*
O=C(CCNS(=O)(=O)c1ccc2c(c1)CCCC(=O)N2)NCc1ccc(Cl)cc1 | / | i | / | i
O=C(CCS(=O)(=O)c1cccs1)Nc1ccc(C(=O)Nc2ccccc2F)cc1 | / | i | / | i
CCNC(=O)c1cc2c(c(-c3cccc(-c4cccnc4)c3)n1)[C@H](CCO)N(S(C)(=O)=O)C2 | ? | ? | 2.31µM* | 2.91µM*
O=C(NC1CCCCC1)C1CCN(S(=O)(=O)N2CCCCCC2)CC1 | 3.2% | 16.4µM* | -13.8% | i
CC(C)c1ccc2c(c1)C(N1CCNCC1)Cc1ccc(F)cc1S2 (configuration not stated) | -8.2% | ? | ? | ?
COc1cc2nc(SCc3ccc(C(F)(F)F)cc3)n(Cc3cccs3)c(=N)c2cc1OC | 0.1% | i | -1.7% | i
O=C(c1cccs1)N1N=C(c2ccc(O)cc2)CC1c1ccccc1 (configuration not stated) | ? | i | ? | i
SMILES | HT1080-NT tox | KB-V1 cytotox | HT1080 IDH1KD tx | KB-3-1 cytotox
O=S1(=O)N=C(OCc2ccccc2)c2ccccc21 | / | i | / | i
CC(=O)c1cccc(NC(=O)c2sc(-n3nc(C)c(CCC(C)C)c3C)nc2C)c1 | / | i | / | i
CCOC(=O)c1snc2c(=O)[nH]cnc12 | -5.6% | i | 2.3% | i
Cc1ccc(Cn2nnc3c(=O)n(CC(=O)NCc4ccccc4)cnc32)cc1 | ? | i | ? | ?
COc1ccccc1CNc1nc(NCc2cccc(OC)c2OC)c2sccc2n1 | 20.6µM* | 20.6µM* | ? | i
Cc1ccc2c(C(=O)CNc3nc(C)c(C)s3)c(C)[nH]c2c1 | / | i | / | i
Cc1ccc2cccc(N=Cc3c(C)[nH]n(-c4ccccc4)c3=O)c2n1 | -17.8% | 13µM* | ? | i
COc1cccc(C(=O)NNC2=C(C(=O)C(F)(F)F)CCC2)c1 | ? | i | 11.6µM* | ?
Cc1ccc(C)c(CSc2nnc(-c3cccnc3)o2)c1 | 2.6% | 18.4µM* | -17.7% | i
N/C(=N/OC(=O)c1cccc([N+](=O)[O-])c1)c1cccc([N+](=O)[O-])c1 | 19.3% | i | 25.6% | ?
CC[N+](C)(C)c1ccc(/C=C/c2ccncc2)cc1 | / | i | / | 2.31µM*
COC(=O)c1sccc1NC(=O)Cn1nnc(-c2ccc(C)cc2)n1 | 6.1% | 20.6µM* | 0.3% | i
COCc1c(C(=O)N2CCN(CCOc3ccccc3)CC2)oc2ccccc12 | -1.4%[9.24 µM] | ? | 8.5% | i
COC(=O)C1(C)COP(=O)(NC23CC4CC(CC(C4)C2)C3)OC1 (configuration not stated) | 6.4% | 18.4µM* | 15.3% | i
CC(NC(=O)c1ccc2c(c1)N(Cc1cccc(F)c1)C(=O)c1ccccc1S2)c1ccccc1 (configuration not stated) | / | i | / | i
COc1ccc(OC)c(C2C(C(=O)c3cc4ccccc4o3)=C(O)C(=O)N2c2cc(C)on2)c1 (configuration not stated) | 11.9% | 3.66µM* | 10.2% | ?
CCCCNC(=O)CC1Nc2cc(C)c(C)cc2NC1=O (configuration not stated) | / | i | / | i
COc1ccc(-c2cc(C3CCN(c4ccc(C(C)=O)cc4[N+](=O)[O-])CC3)[nH]n2)cc1 | ? | 14.6µM* | ? | ?
Cc1ccc(C)c(N2CCN(C(=O)c3ccc4nc(-c5ccco5)c(-c5ccco5)nc4c3)CC2)c1 | ? | ? | ? | 18.4µM*
COc1ccc(CNCCC(c2ccc(OC(C)C)cc2)c2ccccc2OC)cc1 (configuration not stated) | ? | 20.6µM* | ? | ?
COC(=O)[C@@]1(Cc2ccc(F)cc2)[C@H]2c3cc(C(=O)N4CCCC4)n(Cc4ccc(C)c(F)c4F)c3C[C@H]2CN1C(=O)c1ccccc1 | ? | 23.1µM* | ? | ?
O=C(Nc1nnc2n1CCS2)c1cc(C(F)(F)F)cc(C(F)(F)F)c1 | / | ? | / | i
O=C(CN(Cc1ccccc1)S(=O)(=O)c1ccccc1)N/N=C/c1ccccc1[N+](=O)[O-] | ? | 23.1µM* | -28.7% | i
Cc1cc(C(=O)CSc2n[nH]c(N)n2)c(C)n1-c1ccccc1 | -24.2% | i | ? | i
Cc1cccc2cc(C(c3nnnn3CC3CCCO3)N3CCCc4ccccc43)c(=O)[nH]c12 (configuration not stated) | -16.4% | 18.4µM* | -15.7% | i
Cc1ccccc1/C=N/Nc1nc2ccccc2[nH]1 | -20.5% | i | -13.8% | i
COc1ccccc1NC(=O)Cn1c(=O)n(CCC(=O)NCC2CCCO2)c(=O)c2cc(OC)c(OC)cc21 (configuration not stated) | / | i | / | i
CCc1ccccc1NC(=O)C1COc2ccccc2C1 (configuration not stated) | / | ? | / | i
O=C(c1cccc(Cl)c1)c1nn(-c2ccccc2)c(=O)cc1C(F)(F)F | ? | 23.1µM* | ? | ?
CCOC(=O)c1c(S(=O)(=O)N2CCC(C(=O)NCc3cccc(OC)c3)CC2)c(C)n(C)c1C | / | i | / | i

High-throughput results from PubChem BioAssay.
